Each structure is given as a SMILES string. Hit rate of the full screen: of about 1,400 compounds, about 140 (10%) were called active.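 The calls were made as follows: active = Half-maximal inhibitory dose from the fit at or below ten times the top valid tested dose; inconclusive = Invalid fit, or flat curve showing 30 to 70% inhibition; inactive = the rest.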 These entries were drawn from the full list. Where a call stands in place of a potency, no number is given. Potency and affinity values are given separately.

For the assay, the target named is Lysine-specific demethylase 4C (Homo sapiens) (UniProt Q9H3R0). The assay is described as follows: inhibition of JMJD2C H3K9me3 demethylation – biochemical, DELFIA europium, cherry-picked samples, dose response (AID 488835).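 Also: signal is the H3K9me2 demethylation product detected by a dimethyl-specific antibody.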 To be noted: GST-JMJD2C(1-420); series mostly up to 6 µM.
Chain of Lysine-specific demethylase 4C (Homo sapiens) (Q9H3R0 1-420 limits assumed): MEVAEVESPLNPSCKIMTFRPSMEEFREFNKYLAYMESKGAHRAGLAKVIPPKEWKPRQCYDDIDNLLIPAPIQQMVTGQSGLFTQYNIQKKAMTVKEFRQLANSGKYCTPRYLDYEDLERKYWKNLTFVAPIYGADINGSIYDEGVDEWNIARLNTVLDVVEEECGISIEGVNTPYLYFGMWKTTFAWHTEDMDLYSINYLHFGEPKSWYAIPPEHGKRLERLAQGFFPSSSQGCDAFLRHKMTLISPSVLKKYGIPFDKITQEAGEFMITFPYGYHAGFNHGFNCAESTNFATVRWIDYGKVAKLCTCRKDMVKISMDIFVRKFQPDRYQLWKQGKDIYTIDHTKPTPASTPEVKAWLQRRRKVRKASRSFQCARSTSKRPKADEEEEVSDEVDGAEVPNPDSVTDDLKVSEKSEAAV
With `CCOC(=O)N1CCC(c2nc3ccccc3[nH]2)CC1`, the compound was called inactive.
For `O=C(O)c1ccc(/C=N/Nc2cccc(C(F)(F)F)c2)cc1`, the compound was called inactive.
To `O=C(c1cccc(C(F)(F)F)c1)N1CCCC1` belongs “inactive”.
To `Cn1c2ccccc2c(=O)c2ccc(NCCc3cccs3)cc21` belongs “inactive”; to `COc1cccc(C(C[N+](=O)[O-])c2c(C)[nH]n(-c3ccccc3)c2=O)c1` (configuration not stated), “inactive”.
Under `CCCc1nn(C)c(C(=O)Nc2ccc(C)c(C)c2)c1Cl` stands “inactive”.
Regarding `O=C(Nc1nc2ccccc2n1CCN1CCCC1)C1CCCCC1`, the result was inactive.
As to `O=C(N/N=C/c1cc([N+](=O)[O-])cc([N+](=O)[O-])c1O)/C(=C\c1cccs1)NC(=O)c1ccccc1`, the call was inactive.
`Cc1ccc(/C=N\NC(=O)c2cc([N+](=O)[O-])cc([N+](=O)[O-])c2)o1`: the result was inactive.
To `CC(C)c1ccc(NC2CCCN(C(=O)CCN3CCCCC3=O)C2)cc1` (configuration not stated) belongs “inactive”; to `c1ccc(-c2csc(-n3cccn3)n2)cc1`, “inactive”; to `CCOC(=O)c1sc(=S)n(-c2ccc(Cl)cc2)c1SC`, “inactive”.
To `O=C(Nc1nnc(-c2cc(Cl)ccc2Cl)o1)c1ccco1` belongs “inactive”.
For the compound `O=C(Oc1ccc(N2C(=O)CCC2=O)cc1)c1ccccc1`, the outcome was inactive.
Under `COc1ccc(OC)c(C2=NOC(C(=O)NCCN3CCOCC3)C2)c1` (configuration not stated) stands “inactive”.
To `CCOC(=O)[C@H]1[C@H]2COc3ccc(OC)cc3[C@@H]2N2C(=O)c3cc(C)ccc3NC(=O)[C@@]12C` belongs “inactive”; to `Cc1cc2ccccn2c1C(=O)c1ccncc1`, “inactive”.
To `O=C1CC(CSc2ccc(Cl)cc2)=NN1` belongs “inactive”; to `CCN(Cc1cc2cc(OC)ccc2[nH]c1=O)C(=O)c1ccncc1`, “inactive”.
Regarding `Cc1ccccc1NC(=S)c1nc2ccccc2[nH]1`, the call was inactive.
Turning to `Cc1cccc(N2C(=O)C3C4C=CC(C4)C3C2=O)c1` (configuration not stated), the outcome was inactive.
To `O=[N+]([O-])c1ccc(/C=[N+](\[O-])[C@@H]2CCCC[C@@H]2/[N+]([O-])=C/c2ccc([N+](=O)[O-])o2)o1` belongs “inactive”.
To `Cc1cccc(C2=N/C(=C\c3cccnc3)C(=O)O2)c1` belongs “inactive”; to `Cc1cccc(NC(=O)/C(=C\c2ccc([N+](=O)[O-])o2)NC(=O)c2ccc(Cl)cc2)c1`, “inactive”.
To `COc1cccc(C2c3[nH]c4ccccc4c3CCN2CCCn2cccn2)c1` (configuration not stated) belongs “inactive”; to `N#CCCCCN1c2cccc3cccc(c23)S1(=O)=O`, “inactive”.
Turning to `O=C(Cn1cnc2c(OCc3ccccc3)ncnc21)NCCN1CCOCC1`, the result was inactive.
Regarding `CN1CCN(c2ccc([N+](=O)[O-])cc2C(=O)N2CCOCC2)CC1`, the compound was called inactive.
In the case of `Cc1c(C(=O)N2CCC3(CC2)CC(=O)c2ccccc2O3)cccc1[N+](=O)[O-]`, the outcome was inactive.
To `COc1ccc(OC)c(N(CC(=O)NCc2ccncc2)S(C)(=O)=O)c1` belongs “inactive”.
With `COc1ccc(-c2cc(C(F)(F)F)n3nc(C(=O)NCCCN4CCOCC4)cc3n2)cc1`, the compound was called inactive.
Under `Cc1[nH]c2ccccc2c1-c1ccc(Cl)nn1` stands “inactive”; under `COC(=O)c1sc(S(=O)(=O)NCc2ccccc2)c(C(=O)OC)c1C`, “inactive”; under `COC(=O)c1ccc(CSc2nnc(N)s2)o1`, “inactive”.
Take `COc1ccc(NC(=O)N(C)C[C@H]2Oc3c(NC(=O)Nc4ccccc4)cccc3C(=O)N([C@H](C)CO)C[C@@H]2C)cc1`: the result was inactive.
Under `COC(=O)C(Cc1ccccc1)NC(=O)COc1ccc(C(C)(C)C)cc1` (configuration not stated) stands “inactive”; under `COc1cc2cnncc2cc1OC`, “inactive”; under `C/C(CC(=O)Nc1cccc(Cl)c1Cl)=N\NC(=O)c1ccccc1N`, “inactive”.
To `CC(C)(O)[C@H](O)Cc1cc2ccc(=O)oc2cc1O[C@@H]1O[C@H](CO)[C@@H](O)[C@H](O)[C@H]1O` belongs “inactive”.
`CC1(C)CC[C@]2(CO)CC[C@]3(C)C(=CCC4[C@@]5(C)CC[C@H](O)[C@@](C)(CO)C5CC[C@]43C)[C@@H]2C1` (some centres not stated): the result was inactive.
Consider `CCN(C[C@H]1N[C@@](C)(C(=O)OC)[C@H]2C(=O)N(C)C(=O)[C@@H]12)C(=O)Nc1ccc(OC)cc1`, for which the call was inactive.
With `COc1ccc(/C=N/NC(=O)c2cc(C)on2)c2ccccc12`, the result was inactive.
To `O=C(NCC1CCCO1)c1ccc2c(=O)n(Cc3cccc(Br)c3)c(=S)[nH]c2c1` (configuration not stated) belongs “inactive”.
To `CCn1c(SCC(=O)Nc2nc(C)cs2)nnc1-c1ccncc1` belongs “inactive”; to `Cc1csc(NC(=O)CSc2nnc(-c3ccncc3)n2C)n1`, “inactive”; to `CCCn1c2ccccc2c2nnc(SCC(=O)Nc3c(C)n(C)n(-c4ccccc4)c3=O)nc21`, “inactive”.
Under `C[C@H](CO)N1C[C@H](C)[C@@H](CN(C)S(=O)(=O)c2ccccc2)Oc2ccc(NS(=O)(=O)c3ccc(F)cc3)cc2C1=O` stands “inactive”; under `O=C(COC(=O)Cc1ccccc1F)Nc1ccc(SC(F)F)cc1`, “inactive”; under `CC(=O)N=c1sccn1CC(=O)c1ccc([N+](=O)[O-])cc1`, “inactive”.
Take `COc1ccc(CNC(=O)CSc2nnnn2Cc2ccccc2)cc1`: the result was inactive.
Under `CCNc1oc(-c2cccc3ccccc23)nc1C#N` stands “inactive”.
On to `COc1ccccc1-c1nc(C#N)c(NCc2ccc(F)cc2)o1`, for which the compound was called inactive.
Under `O=c1c2ccccc2c(C=NCCCN2CCOCC2)c(O)n1Cc1ccccc1` stands “inactive”.
Under `CC(C)NC(=O)N(C)C[C@H]1Oc2ccc(NC(=O)C3CC3)cc2C(=O)N([C@H](C)CO)C[C@@H]1C` stands “inactive”; under `COC(=O)c1sc(NC(=O)c2cc3c(s2)CCCC3)nc1C`, “inactive”; under `Cn1c(=O)[nH]c(=O)c2c1nc(SCC(=O)O)n2CCc1ccccc1`, “inactive”.
Take `CCc1ccc(C(=O)CSc2nc3ccccc3c(=O)[nH]2)cc1`: the result was inactive.
To `c1ccc(Nc2n[nH]nc2-c2ccccc2)cc1` belongs “inactive”.
In the case of `CCn1c(=O)c(-c2nc3ccccc3[nH]2)c(O)c2ccccc21`, the compound was classed as inactive.
Take `C[C@H](CO)N1C[C@H](C)[C@@H](CN(C)C(=O)Nc2ccc(C(F)(F)F)cc2)Oc2c(cccc2N(C)C)C1=O`: the compound was called inactive.
Under `Cc1cc2oc(=O)cc(CSc3nnc(-c4cccs4)o3)c2cc1C(C)C` stands “inactive”; under `CC(=O)N1C(c2ccccc2O)C[C@]2(C)CC(=O)NC12` (some centres not stated), “inactive”.
Turning to `CCCc1cc(=O)[nH]c(SCC(=O)Nc2cc(S(=O)(=O)N(CC)c3ccccc3)ccc2Cl)n1`, the result was inactive.
Regarding `Cc1ccc(C(=O)Nc2sc3c(c2C(=O)O)CCCC3)o1`, the result was inactive.
Under `CN(C)CCCN1C(=O)C(=O)/C(=C(/O)c2ccncc2)C1c1ccccc1` (configuration not stated) stands “inactive”; under `Cc1cc(C(=O)OCc2nnc(-c3ccccc3)o2)c(C)n1-c1ccccc1`, “inactive”.
Consider `COc1ccc(C(=O)OCC(=O)c2ccccc2)cc1S(=O)(=O)N1CCOCC1`, for which the outcome was inactive.
Under `Cc1ccc(C2CC(c3cccc(Br)c3)Nc3nnnn32)cc1` (configuration not stated) stands “inactive”; under `Cc1cc(N(CN2CCCC2=O)C(=O)c2ccc(F)cc2)no1`, “inactive”; under `COC(=O)[C@]1(C)N[C@H](CN(C)C(=O)NC(C)C)[C@@H]2C(=O)N(Cc3ccccc3)C(=O)[C@@H]21`, “inactive”.
Under `COc1ccc(NC(=O)Nc2ccc3c(c2)C(=O)N([C@H](C)CO)C[C@H](C)[C@@H](CN(C)S(=O)(=O)c2cccs2)O3)cc1` stands “inactive”; under `CC(C)NC(=O)Nc1ccc2c(c1)C(=O)N([C@H](C)CO)C[C@@H](C)[C@@H](CN(C)C(=O)NC1CCCCC1)O2`, “inactive”; under `CCCn1nnnc1SCC(=O)NNC(=O)c1ccco1`, “inactive”.
To `CCCn1c(SCC(=O)Nc2c(C)cccc2CC)nnc1C(C)C` belongs “inactive”; to `Cc1cc(OC(=O)N2CCOCC2)cc(C)c1Cl`, “inactive”; to `CC1CN(Cc2ccccc2)c2nc3c(c(=O)n(C)c(=O)n3C)n2C1` (configuration not stated), “inactive”.
With `OC1(c2cccc(F)c2)CCN(Cc2ccncc2)CC1`, the result was inactive.
To `COc1ccc(CCC(=O)Nc2sccc2C#N)cc1` belongs “inactive”; to `CCOC(=O)CNC(=O)CNC(=O)c1ccc(OC)cc1`, “inactive”; to `COc1ccc(CCNC(=O)COC(=O)c2ccc(Br)o2)cc1`, “inactive”.
Under `COc1cc(-c2nc(-c3cccc(C)c3)no2)cc(OC)c1OC` stands “inactive”; under `Cc1[nH]n2c(=O)c3c(nc2c1-c1ccccc1)CCCC3`, “inactive”.
For `CCOC(=O)C1=C(C)NC(=O)NC1c1ccc(Br)s1` (configuration not stated), the compound was called inactive.
In the case of `CCOC(=O)C1=C(c2ccccc2)NC(=O)NC1c1ccc(O)c(OCC)c1` (configuration not stated), the compound was classed as inactive.
To `O=C(c1cccc(-n2cccc2)c1)N1CCN(S(=O)(=O)c2c(F)cccc2F)CC1` belongs “inactive”; to `CC(=O)N1CCN(c2ccc([N+](=O)[O-])c(-n3nc(C)cc3C)c2)CC1`, “inactive”; to `Cc1ccc(S(=O)(=O)NC(=O)NC(C)Cc2ccccc2)cc1` (configuration not stated), “inactive”.
To `COc1ccc(NC(=O)N(C)C[C@H]2Oc3c(NS(=O)(=O)c4cn(C)cn4)cccc3C(=O)N([C@H](C)CO)C[C@@H]2C)cc1` belongs “inactive”.
Under `Nc1ncnc2c1ncn2[C@@H]1O[C@H](CNCC#Cc2ccccc2)[C@@H](O)[C@H]1O` stands “inactive”.
As for `C=CCn1c(O)c(N=Nc2ccccc2C)c2ccccc21`, the call was inactive.
As to `C=CCn1c(-c2cccc3ccccc23)n[nH]c1=S`, the outcome was inactive.
To `c1ccn2c(SCc3cn4ccsc4n3)nnc2c1` belongs “inactive”.
Under `CCOc1cccc(C2C(C(=O)c3ccco3)=C(O)C(=O)N2Cc2ccncc2)c1` (configuration not stated) stands “inactive”.
To `CCC(C)(C)NC(=O)C(c1cccn1C)N(Cc1ccc(OC)cc1)C(=O)Cn1nnc2ccccc21` (configuration not stated) belongs “inactive”; to `O=C(Oc1cccc(NC(=O)c2ccco2)c1)c1cccc(S(=O)(=O)N2CCCC2)c1`, “inactive”.
For `Cc1cc(-n2c(SCC(=O)NCc3cccs3)nc3n[nH]c(C)c3c2=N)ccc1Cl`, the call was inactive.
Under `O=c1[nH]c(S)nc2sc3c(c12)CCCC3` stands “inactive”; under `CCOC(=O)C1=C(C)NC2=C(C(=O)CCC2)C1c1coc2ccccc2c1=O` (configuration not stated), “inactive”; under `COc1ccc(CCNC(=O)c2ccccc2Cl)cc1OC`, “inactive”.
To `CCOc1cc(CN2CCN(CCc3ccccc3)C(CCO)C2)ccc1OC` (configuration not stated) belongs “inactive”.
To `CCc1ccc(NC(=O)N(CCN2CCOCC2)C2CCN(C(C)=O)CC2)cc1` belongs “inactive”; to `Cc1nnc(SCc2nnc(-c3ccccc3)o2)n(N)c1=O`, “inactive”.
